SMARCA2 act: activators of SMARCA2 function; MG213 cells, MMTV-luciferase reporter, dexamethasone, overnight; activation, % at 9.1 µM; hit rate 1% among 370,000; in the data active = activation above about 7.8%;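 note: 0% = vehicle wells and 100% = reference activator wells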
esBAF inh: blocks esBAF chromatin remodeling in mouse ES cells; AID 602393; reporter increase, % at 12.5 µM; hit rate 2% among 350,000; Bmi1-luciferase knock-in reporter, 24 h; 100% = twice the neutral-well signal; in the data active = activation above about 40%;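 note: 0% = median of the plate's neutral control wells and 100% = double that signal; a rise in the Bmi1 reporter signal indicates esBAF inhibition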
FGF22 binding: binders of recombinant human FGF22 by thermal shift | SYPRO orange fluorescence; percent of sucrose octasulfate shift, DMSO zero | activity (Tm shift, normalised), % at 9.99 µM | hit rate 1.5% among 340,000 | AID 651658;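 active = mean Tm shift, scaled 0 neutral to 100 positive control, at about 1.3% or above, every replicate too, limit read from the data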
Target sequence (Q9HCT0 whole entry, looked up): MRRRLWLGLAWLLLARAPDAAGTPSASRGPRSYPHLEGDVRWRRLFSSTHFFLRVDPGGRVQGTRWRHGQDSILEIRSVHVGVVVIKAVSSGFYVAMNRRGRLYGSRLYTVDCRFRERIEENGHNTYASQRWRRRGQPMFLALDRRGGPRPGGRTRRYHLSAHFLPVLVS
MITF act: increases MITF-driven TRPM1 promoter luciferase signal. SK-MEL-5 TRPM1-promoter luciferase, 24 h; % of positive control, neutral wells = 0. hit rate 0.75% among 300,000. AID 588334. activation, % at 12.5 µM;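 active = mean activation of at least 80% with every replicate also reaching 80%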;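 note: 0% = neutral control wells and 100% = parthenolide positive control wells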
AF4-AF9 inh: inhibitors of human MLL-AF4/AF9 interaction | AID 651704 | inhibition, % at 10 µM | P42568 | hit rate 0.47% among 350,000 | AlphaScreen, biotin-AF4 peptide binding to FLAG-AF9;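 active = every replicate reaching a set inhibition limit, whatever the replicate mean, cut at about 25% in these data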;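 note: 0% = plate neutral control median and 100% = total signal loss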
Wnt bcat act: Wnt/beta-catenin pathway activation. Wnt/beta-catenin reporter cell assay, activator, plate reader. activation, % at 9.35 µM. hit rate 1.2% among 300,000. AID 743398; in the data active = activation above about 30%, passing the limit was not always enough;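 note: 0% = neutral control wells and 100% = positive control wells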
An asterisk follows results filed as active. The list is not random: actives were taken first. Their share in the collection is about 4.3%.

For O=C(NNC(=O)c1ccccc1O)c1ccc(NS(=O)(=O)c2ccc(F)cc2)cc1 the results were SMARCA2 act -2, esBAF inh 7, FGF22 binding 0, MITF act -11, AF4-AF9 inh 9 and Wnt bcat act -2.
Screening CCc1nc(N=C(N)N)nc2ccccc12 returned SMARCA2 act 1, FGF22 binding 43*, AF4-AF9 inh 3 and Wnt bcat act 1.
Screening C[C@H](CO)N1C[C@H](C)[C@H](CN(C)C(=O)Nc2ccc(C(F)(F)F)cc2)Oc2ccc(NC(=O)Nc3ccc(C(F)(F)F)cc3)cc2CC1=O returned esBAF inh -3, FGF22 binding 0 and AF4-AF9 inh -11.
COc1ccc(C(=O)NCCc2c[nH]c3ccccc23)cc1 was read as SMARCA2 act 3, esBAF inh 54*, FGF22 binding 0, AF4-AF9 inh 7 and Wnt bcat act 9.
COc1cccc(OCc2cc(C(=O)N(C)CCOc3ccc(C)cc3)no2)c1 was read as SMARCA2 act 2, esBAF inh 67*, FGF22 binding 0, MITF act 30, AF4-AF9 inh -6 and Wnt bcat act -1.
COc1ccc(N=Nc2nc3ccc(Br)cc3n2C)cc1 was read as SMARCA2 act 4, esBAF inh 52* and MITF act 69.
`CC(=O)N(C)C[C@@H]1Oc2ncc(-c3ccc(C(=O)N(C)C)cc3)cc2C(=O)N([C@H](C)CO)C[C@@H]1C` gave esBAF inh -3, FGF22 binding 0 and AF4-AF9 inh 0.
Screening C[C@H]1CCCCO[C@@H](CN(C)C)[C@@H](C)CN([C@@H](C)CO)C(=O)c2cc(NC(=O)Nc3ccc4c(c3)OCO4)ccc2O1 returned esBAF inh -4.
For O=C(CN1C(=O)c2ccccc2S1(=O)=O)c1ccc2c(c1)OCCO2 the results were SMARCA2 act -12, FGF22 binding 0 and Wnt bcat act -16.
COc1ccc(/C(=N/Nc2ncnc3ccccc23)C(=O)O)cc1 was read as SMARCA2 act 4, esBAF inh 59*, FGF22 binding 0, MITF act -1, AF4-AF9 inh -3 and Wnt bcat act 21.
COCCCNC(=O)CN(CCc1ccccc1)S(=O)(=O)c1ccc(C)cc1 was read as SMARCA2 act 0, FGF22 binding 44*, MITF act 22, AF4-AF9 inh -2 and Wnt bcat act -6.
Screening C[C@@H]1CN([C@@H](C)CO)S(=O)(=O)c2ccc(C#C[C@@H](C)O)cc2O[C@H]1CN(C)C(=O)C1CCC1 returned esBAF inh -2, FGF22 binding 0 and AF4-AF9 inh -2.
For COCC(=O)N1[C@H](C#N)[C@H](c2ccccc2)[C@@H]1CO the results were esBAF inh 2, FGF22 binding 0 and AF4-AF9 inh -2.
Screening NC(=O)c1ccccc1NC(=O)CSc1nc2ccccc2c(=O)[nH]1 returned SMARCA2 act -2, FGF22 binding 0, MITF act -4, AF4-AF9 inh -11 and Wnt bcat act 1.
Screening COc1cc(OC)c(/C=N/NC(=O)c2ccc(NC(C)=O)cc2)cc1Br returned SMARCA2 act -2, FGF22 binding 0, MITF act 16, AF4-AF9 inh 1 and Wnt bcat act -12.
Screening O=C(Nc1ccc(N2CCCC2)cc1)c1cccc(Cl)c1Cl returned SMARCA2 act 2, esBAF inh 85*, FGF22 binding 0, AF4-AF9 inh 1 and Wnt bcat act -1.
Screening CN(C)CCCNCCCNC(=O)c1ccncc1 returned SMARCA2 act 2, esBAF inh 0 and MITF act 5.
Screening Clc1ccc(-c2ccc(SCc3ccccn3)nn2)cc1 returned SMARCA2 act 0, esBAF inh 51*, MITF act 116* and Wnt bcat act 36*.
`O=C(C[C@H]1CC[C@@H]2[C@H](COC[C@@H](O)CN2C(=O)Nc2cc(Cl)cc(Cl)c2)O1)N1CCCCC1` gave esBAF inh 1, FGF22 binding 0 and AF4-AF9 inh 1.
NC(N)=N/N=C/c1cccc([N+](=O)[O-])c1O was read as SMARCA2 act 0, FGF22 binding 43*, MITF act -4, AF4-AF9 inh 1 and Wnt bcat act 2.
For COc1ccc(Cl)cc1-c1nc(-c2ccc(Br)o2)no1 the results were SMARCA2 act -3, esBAF inh 51*, FGF22 binding 0, AF4-AF9 inh 2 and Wnt bcat act 6.

Screens from PubChem.
